Reference: ChEMBL document CHEMBL3988442, “University of Dundee, Small-Polar-MMV Screening Library” (2021)
For some of these results: Entries with a potency or affinity are not part of this list.

Key:
Set-up in all cases: scale not given: direction of the effect not stated beside the values
[1] = molecular target: Protein translocase subunit SecA (Escherichia coli (strain K12)) (UniProt P10408); test: Assay to Identify E. coli SecA ATPase Inhibitors; format: functional; conditions: 30 µM
[2] = molecular target: T1, Ubiquitin-activating enzyme e1, putative (Leishmania donovani (strain BPK282A1)) (UniProt E9BSI1); test: Leishmania donovani Ubiquitin Activating Enzyme (LdE1); format: functional; conditions: 30 µM
T1 sequence (whole entry): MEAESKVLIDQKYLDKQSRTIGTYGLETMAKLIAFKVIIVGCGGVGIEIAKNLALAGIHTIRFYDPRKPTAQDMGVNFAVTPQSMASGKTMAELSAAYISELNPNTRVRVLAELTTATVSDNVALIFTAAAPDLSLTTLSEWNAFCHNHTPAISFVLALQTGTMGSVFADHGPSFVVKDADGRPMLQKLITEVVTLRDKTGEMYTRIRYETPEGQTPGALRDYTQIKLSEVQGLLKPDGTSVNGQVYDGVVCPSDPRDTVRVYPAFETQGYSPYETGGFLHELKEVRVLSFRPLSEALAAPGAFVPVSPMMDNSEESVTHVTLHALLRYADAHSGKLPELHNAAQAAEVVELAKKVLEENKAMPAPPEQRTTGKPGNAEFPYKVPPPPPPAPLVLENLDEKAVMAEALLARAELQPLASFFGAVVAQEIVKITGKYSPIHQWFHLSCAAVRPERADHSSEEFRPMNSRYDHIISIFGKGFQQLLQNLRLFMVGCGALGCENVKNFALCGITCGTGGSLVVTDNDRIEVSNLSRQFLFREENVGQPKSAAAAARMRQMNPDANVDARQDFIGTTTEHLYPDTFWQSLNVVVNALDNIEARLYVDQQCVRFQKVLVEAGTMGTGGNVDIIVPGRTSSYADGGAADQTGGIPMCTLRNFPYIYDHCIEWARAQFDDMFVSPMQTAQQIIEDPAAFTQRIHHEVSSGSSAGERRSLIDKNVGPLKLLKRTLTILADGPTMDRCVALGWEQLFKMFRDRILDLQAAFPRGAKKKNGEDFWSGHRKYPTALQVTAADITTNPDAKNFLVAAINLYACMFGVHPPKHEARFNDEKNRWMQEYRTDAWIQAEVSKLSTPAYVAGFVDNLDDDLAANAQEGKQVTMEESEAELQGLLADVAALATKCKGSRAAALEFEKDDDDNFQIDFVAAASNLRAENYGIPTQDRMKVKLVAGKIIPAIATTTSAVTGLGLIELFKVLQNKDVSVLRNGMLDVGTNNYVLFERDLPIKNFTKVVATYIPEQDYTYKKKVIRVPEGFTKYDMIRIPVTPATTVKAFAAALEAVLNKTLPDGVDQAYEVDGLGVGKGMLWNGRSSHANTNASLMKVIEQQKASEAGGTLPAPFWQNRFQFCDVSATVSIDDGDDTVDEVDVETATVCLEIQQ

[3] = molecular target: AMP-activated protein kinase, AMPK (Homo sapiens) (UniProt P54646+O43741+P54619+Q9UGJ0+Q9Y478+Q13131+Q9UGI9); test: AMP-dependent Kinase enzyme assay. An in vitro enzyme assay that detects ADP turnover that is directly proportional to AMPK activity. This uses naive AMPK that is activated during the assay with MK-8722; format: functional; conditions: 30 µM
[4] = molecular target: Sialic acid-binding Ig-like lectin 9 (Homo sapiens) (UniProt Q9Y336); test: Hs-Siglec9 ALPHAscreen SOP 20170721; conditions: 10 µM
Trypanosoma cruzi = test: Trypanosoma cruzi phosphomannomutase and mannose-1-phosphate guanylyltransferase assay; format: functional; conditions: 10 µM
[5] = molecular target: T2, Arginase-2, mitochondrial (Homo sapiens) (UniProt P78540); test: in vitro enzyme assay to detect the production of urea directly proportional to the activity of Arginase II; format: functional; conditions: 33.3 µM; also: in the data most compounds retested in dose-response had high values
T2 sequence (whole entry): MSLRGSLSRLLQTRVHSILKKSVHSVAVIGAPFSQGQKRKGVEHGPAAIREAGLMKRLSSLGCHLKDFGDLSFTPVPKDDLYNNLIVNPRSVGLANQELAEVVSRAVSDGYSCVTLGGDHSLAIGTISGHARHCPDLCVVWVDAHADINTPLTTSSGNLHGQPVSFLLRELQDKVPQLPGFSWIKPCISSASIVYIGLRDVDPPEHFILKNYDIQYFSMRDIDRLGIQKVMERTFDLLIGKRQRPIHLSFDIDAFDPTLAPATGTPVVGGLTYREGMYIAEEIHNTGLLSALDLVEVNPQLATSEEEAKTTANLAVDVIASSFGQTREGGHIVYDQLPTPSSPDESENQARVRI

[6] = molecular target: T3, Proteasome subunit beta (Trypanosoma cruzi) (UniProt O96673); test: Trypanosoma cruzi proteasome chymotrypsin-like activity (TcProtChymo) assay.; also: in the data most compounds retested in dose-response had high values; format: functional; conditions: 9.37 µM
T3 sequence (whole entry): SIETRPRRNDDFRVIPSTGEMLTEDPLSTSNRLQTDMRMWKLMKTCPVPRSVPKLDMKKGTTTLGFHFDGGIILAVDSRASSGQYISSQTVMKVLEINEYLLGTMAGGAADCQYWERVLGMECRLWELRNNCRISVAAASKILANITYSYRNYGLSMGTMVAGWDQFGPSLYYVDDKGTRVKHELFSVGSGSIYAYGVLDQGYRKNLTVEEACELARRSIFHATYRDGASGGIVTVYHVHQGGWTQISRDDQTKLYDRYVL

Homo sapiens = species: Homo sapiens; test: To identify inhibition of the IFN signalling (Jak-Stat) pathway via expression of an eGFP reporter gene under the control of an IFN-stimulated response element (ISRE) containing MxA promoter.; format: functional; conditions: 30 µM
[7] = molecular target: T4, Tyrosyl-tRNA synthetase, putative (Trypanosoma cruzi (strain CL Brener)) (UniProt Q4DSP6); test: Trypanosoma cruzi tyrosyl tRNA synthetase (TcYRS) _High Tyrosine SOP; format: functional; conditions: 30 µM; also: in the data most compounds retested in dose-response had high values
T4 sequence (whole entry): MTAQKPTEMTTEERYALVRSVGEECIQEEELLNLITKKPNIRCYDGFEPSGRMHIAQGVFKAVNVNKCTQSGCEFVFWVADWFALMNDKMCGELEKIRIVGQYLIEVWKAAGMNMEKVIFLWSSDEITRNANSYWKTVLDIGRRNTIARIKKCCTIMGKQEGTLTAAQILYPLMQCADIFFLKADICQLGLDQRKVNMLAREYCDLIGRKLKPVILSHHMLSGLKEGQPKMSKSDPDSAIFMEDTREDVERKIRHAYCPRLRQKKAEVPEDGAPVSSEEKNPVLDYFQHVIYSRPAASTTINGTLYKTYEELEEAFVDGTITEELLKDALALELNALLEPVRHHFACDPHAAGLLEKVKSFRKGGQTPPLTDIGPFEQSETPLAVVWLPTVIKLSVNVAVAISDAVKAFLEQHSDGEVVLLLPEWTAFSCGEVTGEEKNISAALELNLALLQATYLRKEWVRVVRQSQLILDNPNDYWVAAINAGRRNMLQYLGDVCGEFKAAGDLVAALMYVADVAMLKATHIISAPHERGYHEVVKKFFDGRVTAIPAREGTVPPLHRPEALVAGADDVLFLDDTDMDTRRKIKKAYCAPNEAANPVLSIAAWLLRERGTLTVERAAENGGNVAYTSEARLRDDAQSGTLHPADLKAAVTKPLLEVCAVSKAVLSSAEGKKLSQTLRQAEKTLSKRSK

[8] = molecular target: T4, Tyrosyl-tRNA synthetase, putative (Trypanosoma cruzi (strain CL Brener)); test: Trypanosoma cruzi tyrosyl tRNA synthetase (TcYRS) SOP; format: functional; conditions: 30 µM
[9] = molecular target: Chromo domain-containing protein 1 (Saccharomyces cerevisiae (strain ATCC 204508 / S288c) (Baker's yeast)) (UniProt P32657); test: ScCHD-1 Enzyme Inhibition Assay; format: functional; conditions: 30 µM; also: in the data most compounds retested in dose-response had high values
Chromo domain-containing protein 1 (Saccharomyces cerevisiae (strain ATCC 204508 / S288c) (Baker's yeast)), sequence (P32657 whole entry, the tested form may be a part): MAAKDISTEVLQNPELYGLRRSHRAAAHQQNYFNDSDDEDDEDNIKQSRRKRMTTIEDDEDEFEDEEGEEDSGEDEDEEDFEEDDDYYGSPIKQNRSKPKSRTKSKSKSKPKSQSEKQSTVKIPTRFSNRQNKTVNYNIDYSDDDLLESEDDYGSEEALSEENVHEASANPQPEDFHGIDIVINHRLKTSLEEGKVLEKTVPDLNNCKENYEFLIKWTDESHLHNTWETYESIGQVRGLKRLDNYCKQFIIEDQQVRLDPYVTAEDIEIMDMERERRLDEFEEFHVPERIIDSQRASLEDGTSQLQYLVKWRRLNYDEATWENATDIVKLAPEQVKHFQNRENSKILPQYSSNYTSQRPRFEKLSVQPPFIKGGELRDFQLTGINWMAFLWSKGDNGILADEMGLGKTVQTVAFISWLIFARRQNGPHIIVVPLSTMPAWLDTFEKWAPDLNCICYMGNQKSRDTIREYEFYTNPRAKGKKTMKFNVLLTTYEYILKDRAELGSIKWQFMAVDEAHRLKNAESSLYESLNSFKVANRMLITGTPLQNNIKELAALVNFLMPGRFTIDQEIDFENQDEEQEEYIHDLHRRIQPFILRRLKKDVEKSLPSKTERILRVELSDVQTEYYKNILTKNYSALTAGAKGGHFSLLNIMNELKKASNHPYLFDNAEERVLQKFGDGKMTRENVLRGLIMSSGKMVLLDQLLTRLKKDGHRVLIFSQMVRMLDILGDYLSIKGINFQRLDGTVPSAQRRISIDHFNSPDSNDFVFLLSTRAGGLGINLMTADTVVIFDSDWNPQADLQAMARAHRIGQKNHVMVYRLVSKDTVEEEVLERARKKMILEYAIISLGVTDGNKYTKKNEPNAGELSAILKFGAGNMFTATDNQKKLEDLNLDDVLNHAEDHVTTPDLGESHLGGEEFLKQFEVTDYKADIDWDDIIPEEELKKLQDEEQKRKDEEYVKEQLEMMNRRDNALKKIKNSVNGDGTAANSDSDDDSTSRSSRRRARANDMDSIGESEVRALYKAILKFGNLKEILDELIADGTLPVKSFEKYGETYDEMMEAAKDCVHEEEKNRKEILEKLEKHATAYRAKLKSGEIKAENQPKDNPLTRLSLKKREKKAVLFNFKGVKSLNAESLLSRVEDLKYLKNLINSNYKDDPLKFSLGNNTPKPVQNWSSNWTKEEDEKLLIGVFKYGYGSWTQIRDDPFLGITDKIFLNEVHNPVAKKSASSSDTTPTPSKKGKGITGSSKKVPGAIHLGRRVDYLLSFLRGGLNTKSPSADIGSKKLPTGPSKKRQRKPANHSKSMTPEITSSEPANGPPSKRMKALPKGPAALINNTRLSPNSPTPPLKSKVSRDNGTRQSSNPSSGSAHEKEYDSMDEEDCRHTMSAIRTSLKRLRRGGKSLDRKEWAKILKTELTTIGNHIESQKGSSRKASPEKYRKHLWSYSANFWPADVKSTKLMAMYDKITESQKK

Protein translocase subunit SecA (Escherichia coli (strain K12)), sequence (P10408 whole entry): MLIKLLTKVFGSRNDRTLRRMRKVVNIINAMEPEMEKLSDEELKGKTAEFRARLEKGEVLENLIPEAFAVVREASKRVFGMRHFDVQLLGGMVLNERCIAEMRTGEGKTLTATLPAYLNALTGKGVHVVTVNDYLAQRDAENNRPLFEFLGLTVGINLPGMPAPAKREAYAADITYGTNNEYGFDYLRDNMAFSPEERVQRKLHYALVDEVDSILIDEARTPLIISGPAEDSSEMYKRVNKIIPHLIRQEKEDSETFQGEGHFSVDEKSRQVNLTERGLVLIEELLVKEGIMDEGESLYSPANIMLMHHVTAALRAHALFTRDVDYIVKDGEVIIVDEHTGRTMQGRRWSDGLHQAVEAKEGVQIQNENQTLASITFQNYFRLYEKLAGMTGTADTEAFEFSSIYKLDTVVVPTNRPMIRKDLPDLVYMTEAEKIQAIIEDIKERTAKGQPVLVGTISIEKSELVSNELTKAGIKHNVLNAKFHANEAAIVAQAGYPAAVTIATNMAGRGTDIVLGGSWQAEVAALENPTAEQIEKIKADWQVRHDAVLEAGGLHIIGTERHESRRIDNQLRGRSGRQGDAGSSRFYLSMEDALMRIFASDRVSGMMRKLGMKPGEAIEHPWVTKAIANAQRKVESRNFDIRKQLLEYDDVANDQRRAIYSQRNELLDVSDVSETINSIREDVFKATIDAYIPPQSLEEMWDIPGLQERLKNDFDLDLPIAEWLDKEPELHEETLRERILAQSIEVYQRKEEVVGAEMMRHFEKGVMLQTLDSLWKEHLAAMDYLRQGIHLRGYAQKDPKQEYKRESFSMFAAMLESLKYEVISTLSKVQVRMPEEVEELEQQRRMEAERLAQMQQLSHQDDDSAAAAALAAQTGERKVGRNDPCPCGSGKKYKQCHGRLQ
Sialic acid-binding Ig-like lectin 9 (Homo sapiens), sequence (Q9Y336 whole entry): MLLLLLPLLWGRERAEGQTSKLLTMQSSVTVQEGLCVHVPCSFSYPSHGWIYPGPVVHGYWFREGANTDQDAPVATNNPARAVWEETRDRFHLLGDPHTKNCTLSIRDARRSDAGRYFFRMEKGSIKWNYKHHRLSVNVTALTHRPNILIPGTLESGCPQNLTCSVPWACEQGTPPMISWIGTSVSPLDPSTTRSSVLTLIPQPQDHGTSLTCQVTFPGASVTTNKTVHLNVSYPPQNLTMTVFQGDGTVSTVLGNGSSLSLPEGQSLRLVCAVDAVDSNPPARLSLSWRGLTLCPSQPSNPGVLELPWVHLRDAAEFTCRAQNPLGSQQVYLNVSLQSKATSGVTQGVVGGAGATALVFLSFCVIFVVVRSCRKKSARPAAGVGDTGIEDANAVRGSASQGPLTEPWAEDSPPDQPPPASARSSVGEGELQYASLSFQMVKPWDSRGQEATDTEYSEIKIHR

Compound	Percent Effect [1] [%]	Percent Effect [2] [%]	Percent Effect [3] [%]	Percent Effect [4] [%]	Percent Effect (Trypanosoma cruzi) [%]	Percent Effect [5] [%]	Percent Effect [6] [%]	Percent Effect (Homo sapiens) [%]	Percent Effect [7] [%]	Percent Effect [8] [%]	Percent Effect [9] [%]
O=C(CC1CC1)NCc1cn2c(n1)CN(C(=O)c1cccnc1)CC2	-2.41	8	8.62	2.88	-7.28	1.17	2.73	9.61	0	8.97	3.52
CCOCC(=O)N1CCC(Oc2ccc(C(F)(F)F)cn2)CC1	0.852	5.2	2.97	4.76	-5.42	13.6	15.1	12.1	0	3.85	-4.83
Cc1cc(N2CCCCCC2)n2nc(C)c(C)c2n1	-1.9	4.17	-3.08	0.107	12.2	-0.883	23.3	3.63	0	12.8	-7.26
Cc1cc(C(=O)N2CCC(c3nccn3Cc3ccncc3)CC2)no1	-4.98	8.22	5.77	-7.08	-0.979	5.46	12.6	7.62	8.6	15	-1.03
CCn1c(C)nnc1CN(C)C1CCN(Cc2nccn2C)C1 (stereo unspecified)	2.98	10.8	-6.53	-4.6	-8.7	2.23	11.8	16.4	9.68	16.1	-3.99
O=C(NCCN1CCCCC1)c1nc2ccccc2c(=O)[nH]1	4.74	9.33	-7.18	-5.32	-8.05	-13.6	13.7	-0.00779	0	10.3	-9.94
Cc1ccccc1-c1cncc(C2CCN(C)CC2)n1	-3.38	-6.76	8.25	2.29	5.73	-1.62	-0.624	-1.24	5.38	3.9	-11.8
c1ccc(CN2CC[C@@H]3O[C@H](COCc4ccncc4)CC[C@@H]32)nc1	-0.0418	10.7	-4.7	-5.18	-8.46	5.83	9.07	-4.23	4.25	8.97	-2.83
O=C(Cn1c(=O)n(Cc2ccco2)c2ncccc21)Nc1ccccn1	-8.13	1.35	4.77	2.6	-6.13	-4.41	9.2	3.38	5.38	1.3	-0.416
COc1c(CNCc2cccc(CS(C)(=O)=O)c2)c(C)nn1C	-1.32	13.5	-7.47	-4.4	-6.13	1.2	4.68	4.32	-0.493	11.1	-6.98
COc1ncccc1C(=O)NCC1Cc2ccccc2O1 (stereo unspecified)	-0.887	5.48	2.87	0.0975	-1.76	1.36	21.3	-1.66	4.3	12.5	-7.46
